Data on 104 compounds can be found in ChEMBL document CHEMBL4513216, “Probing the Open Global Health Chemical Diversity Library for Multistage-Active Starting Points for Next-Generation Antimalarials” (ACS Infect Dis, 2020).

Structures are written as SMILES. Screen size: about 69,000 compounds; about 8,600 (12%) showed an effect of 50% or more. The sample holds strong results, similar compounds and a random draw of the others, so the mix is not that of the screen.

This assay deals with Plasmodium berghei. Put plainly: Screen against P. berghei liver stage (PbLuc), transformed with Luciferase, at 10uM. Format: functional, HepG2. Conditions: tested at 10 uM.
As for `CC(C)c1nc(C2CCCN2CCN2CCCCC2)no1` (centres undefined), the INHIBITION is listed as -0.55%.
As for `COc1cccc(CC2CN(C3CCN(C(C)=O)CC3)CCO2)c1` (centres undefined), the INHIBITION came to 1.81%.
Next, `Cn1c2c(ccc1=O)CC(NC(=O)c1ccsc1)CC2` (centres undefined): 49.4%; `CCC1CN(CC(=O)NCCOC)CCO1` (centres undefined): -22.3%.
As to `Cc1ccc(C(=O)N2CC[C@H]3[C@@H]2CCC(=O)N3c2cccnc2)o1`, the INHIBITION was 23.1%.
As for `CCC(=O)N1CCC(NCc2cc(C(F)(F)F)ccc2Cl)C1` (centres undefined), the INHIBITION was 42.6%.
With `CNC(=O)[C@@H]1C[C@@H](N)CN1C1CCN(Cc2ccccn2)CC1` the figure was 27.6%; with `Cc1cc(CSC2CCCN(c3cnn(C)c3)C2=O)no1` (centres undefined), 30.5%.
On to `CC(=O)N1CCC2(CC1)CC(N1CCOCC1)c1ccc(C)cc12` (centres undefined), for which the INHIBITION was -39.2%.
As to `CCOCC(=O)N1Cc2nccn2CC(CN2CCCC2)C1` (centres undefined), the INHIBITION is on record as 34.6%.
Consider `Cc1csc(N2CCCN(C3Cc4ccccc4C3)CC2)n1`, for which the INHIBITION is 73.9%.
Regarding `CCNC(=O)[C@@H]1C[C@H](NC(=O)c2ccc(C)s2)CN1Cc1ccc(C)o1`, the INHIBITION amounted to 68.9%.
In the case of `Cn1cc(Cl)cc1C(=O)N1CCN(Cc2cccs2)CC1`, the INHIBITION is reported as -13.575%.
As for `Cc1cc(NCC(C)C)ccc1C(=O)N(C)C`, the INHIBITION is 21.5%.
Next, `O=C(c1ccoc1)N1CCn2cnc(COCC3CC3)c2C1`: 56.7%.
With `CC(C)C(=O)N1CCCC1c1nc(N(C)C)ncc1-c1ccc(Cl)cc1` (centres undefined), the INHIBITION worked out at 26.7%.
Next, `c1cncc(CN(Cc2ccc3c(c2)OCCO3)CC2CCCO2)c1` (centres undefined): -2.98%.
For `CC(C)n1cnnc1CCNCc1cn(CCC(N)=O)c2ccccc12`, the INHIBITION was 6.94%.
`Cc1nccc(N2CCCC(c3nnc(Cn4ccnc4C)n3C)C2)n1` (centres undefined): the INHIBITION turned out to be 1.74%.
Consider `Cc1noc([C@H]2COC[C@H]3CN(C(=O)Cc4ccsc4)C[C@H]32)n1`, for which the INHIBITION amounted to -32%.
With `CS(=O)(=O)Nc1cccc(C(=O)Nc2ccc3c(c2)C(=O)NC3)c1`, the INHIBITION is on record as -13.2%.
On to `Cc1cnccc1CN(C)C(=O)C(C)(C)NC(=O)c1cccs1`, for which the INHIBITION is given as 37.9%.
For `Cc1cc2nc(SCC(=O)N3CCOCC3)n(CCC(C)C)c(=O)c2[nH]1`, the INHIBITION is reported as 45.8%.
Regarding `Cc1cnc(N2CC[C@H]3[C@@H]2CCC(=O)N3c2cccnc2)nc1`, the INHIBITION is on record as 37.1%.
For the compound `CCNc1ncc(C(=O)N2CCc3c(nc(C)nc3N(C)C)C2)cn1`, the INHIBITION is 36.7%.
As for `CN(C)C(=O)c1cccc(CN2CCN(CCO)CC2)c1`, the INHIBITION worked out at -170%.
In the case of `OCCC1CN(c2ncnc3[nH]cnc23)CCN1Cc1ccccc1F` (centres undefined), the INHIBITION was found to be 10.3%.
With `CC1CN(c2ccc(NC(=O)Cn3cccn3)cc2)CCO1` (centres undefined), the INHIBITION was found to be 16.5%.
For the compound `COc1ccc(CNCC(C)Oc2ccccn2)cc1Br` (centres undefined), the INHIBITION was -33.2%.
Next, `CCc1ccc2nc(NCC(O)CO)cc(C)c2c1` (centres undefined): 50.7%.
Regarding `Cc1cnnn1Cc1ncn2c1CN(Cc1cccs1)CCC2`, the INHIBITION was 15.9%.
Next, `CC(C)(C)CC(=O)NCCn1nc(C2CCNC2)c2cccnc21` (centres undefined): 54.5%.
For `CCn1ccnc1CN1CCN(Cc2cccnc2)CC1C` (centres undefined), the INHIBITION is recorded as 33.5%.
As for `Cc1ccc(C(=O)N2CCCCC2c2[nH]ncc2S(C)(=O)=O)s1` (centres undefined), the INHIBITION came out at 36.7%.
In the case of `Cc1noc(C)c1CN(C)C(=O)c1ccc(C(F)(F)F)nc1`, the INHIBITION amounted to -9.37%.
With `COCCC(=O)NCCn1nc(C2CCNC2)c2cccnc21` (centres undefined), the INHIBITION is 5.11%.
On to `CC(=O)Nc1nc(C(=O)NCc2ccc(N3CCCCCC3)nc2)cs1`, for which the INHIBITION was 67.2%.
On to `Cc1noc(C)c1C(=O)N(C)C(C)c1ccc(S(C)(=O)=O)cc1` (centres undefined), for which the INHIBITION turned out to be 10.7%.
Turning to `Cc1nsc(C(=O)NCCCc2ccccc2)n1`, the INHIBITION stood at 58.1%.
As to `COC(=O)c1cccc(C(=O)N(CCC#N)CC(C)(C)C)c1`, the INHIBITION came to 68.6%.
Take `OCC1(O)CCN(c2ncccc2C(F)(F)F)CC1`: the INHIBITION amounted to 24.2%.
Consider `CCC(=O)N1CCN(c2cc(N(C)C)cnn2)CC1`, for which the INHIBITION is reported as -15.6%.
In the case of `COCCOCCNC(=O)N1CCc2c(F)ccc(F)c2C1`, the INHIBITION is given as 5.38%.
Next, `Cc1oc(-c2nc(C#N)c(NC(C)C)o2)cc1S(=O)(=O)N1CCCC1`: 34.6%.
For `Cc1ccc(-c2cc(C(=O)NCCCc3csc(N)n3)[nH]n2)s1`, the INHIBITION amounted to 56.5%.
On to `CC(=O)Cn1nc(-c2ccccc2F)ccc1=O`, for which the INHIBITION was determined as 64.2%.
Turning to `Cc1ccc(CNCc2cc(Br)c3c(c2)OCO3)cc1`, the INHIBITION is 45.4%.
As for `CCOc1cc(=O)n2c(c1C(=O)OCc1ccc(F)cc1)CCCC2`, the INHIBITION worked out at -3.77%.
On to `Cc1ccc(CCN2CCCC23Cc2ccccc2CNC3=O)cc1` (centres undefined), for which the INHIBITION is given as 54.9%.
Consider `CC(=O)N1CCN(CCNc2snc(Cl)c2C#N)CC1`, for which the INHIBITION is recorded as -4.93%.
Turning to `CCN1CC2(CCC1=O)CCN(C(=O)C(O)c1cccc(Cl)c1)CC2` (centres undefined), the INHIBITION was determined as 71.1%.
Take `Cc1ccc(OCC(O)CN2CCC(Cn3cccn3)CC2)cc1` (centres undefined): the INHIBITION came out at 28.5%.
In the case of `COc1ccc(NC(=O)c2ccc[nH]2)c(N2CCN(C(C)=O)CC2)n1`, the INHIBITION is listed as 6.8%.
For `CCn1cnnc1C1CCN(C(=O)c2ccc3ccccc3n2)CC1`, the INHIBITION is recorded as 26.4%.
For the compound `Cc1nc(C2CCCN(C(C)C)C2)sc1Br` (centres undefined), the INHIBITION turned out to be 11.8%.
Consider `Cc1ccc(-c2snnc2C(=O)NCCCO)cc1`, for which the INHIBITION is given as -19.7%.
On to `COc1ccc(F)cc1S(=O)(=O)NCC(O)c1sccc1C` (centres undefined), for which the INHIBITION worked out at 16.9%.
As to `COC[C@H]1CCC[C@H]1Nc1ncnc2c1CCNCC2`, the INHIBITION came out at -6.94%.
`c1ccc(N2CC[C@H](OCC3CC3)[C@@H]2Cc2cccnc2)nc1`: the INHIBITION is 37.5%.
For the compound `Cc1ncc(CNC(=O)CCc2c(C)noc2C)c(C2CCCN2C)n1` (centres undefined), the INHIBITION is 4.08%.
Consider `CCN(CC1CN(Cc2ncc(C)o2)CCO1)c1cccnn1` (centres undefined), for which the INHIBITION is given as -17.4%.
Next, `Cc1cccc2[nH]c(C3CCCN3Cc3ccc(CO)o3)nc12` (centres undefined): -59.5%; `Cn1cc(C2CCCN2C(=O)Cn2ccc3ccccc32)cn1` (centres undefined): 23.1%.
For `CCN1CC2(CC1=O)CN(C(=O)NC(C)C)CCN(C(=O)NC(C)C)C2`, the INHIBITION was 27.5%.
Take `CC(Cn1cccn1)NC(=O)N(C)Cc1ccsc1` (centres undefined): the INHIBITION was -1.04%.
As for `CCOCCOC(C)C(=O)Nc1nccn1Cc1ccccc1` (centres undefined), the INHIBITION turned out to be 89.6%.
Regarding `c1cncc(-c2nc(C3CC3)ncc2-c2ccnc(N3CCCC3)n2)c1`, the INHIBITION was found to be 51.5%.
Consider `Cn1cc(Br)c(=O)c(NS(=O)(=O)c2ccc3c(c2)CCC3)c1`, for which the INHIBITION stood at 28.3%.
With `CC(O)CCN(C)C(=O)Nc1cc(F)cc(Br)c1` (centres undefined) the figure was 42.6%; with `O=C(COCC(F)(F)C(F)F)N1CCC2(CCCN(CC3CC3)C2=O)C1` (centres undefined), 27.8%; with `O=C1c2cccnc2OC(CN2CCOCC2)CN1Cc1cccs1` (centres undefined), 15.4%.
With `COc1cccc(OC)c1-c1c[nH]c(C)n1`, the INHIBITION worked out at 1.56%.
Regarding `Cc1[nH]c2nc(CNc3ccccc3Cl)nn2c(=O)c1C`, the INHIBITION is -7.83%.
In the case of `O=C(NCCN1CCCC1)Nc1cc(C(=O)N2CCOCC2)ccc1Cl`, the INHIBITION was found to be 67.5%.
With `COc1ccccc1-c1ncc(CN2CCC3(CCNCC3)CC2)cn1` the figure was 25%.
For the compound `Cc1cnn(CC(C)NCc2ccc(-n3cccn3)cc2)c1` (centres undefined), the INHIBITION is -1.58%.
Turning to `Cc1ccc(N2CCC3(CCN(C(=O)c4ccnnc4)CC3)CC2)nn1`, the INHIBITION is -6.21%.
In the case of `CCOCC(=O)NCCCn1ccnc1-c1ccccc1`, the INHIBITION is on record as 16.5%.
As for `CN(C)c1cc(C(=O)Nc2ccccc2C(=O)NC(C)(C)C)ccn1`, the INHIBITION is recorded as 7.4%.
In the case of `CC(Cn1cccn1)NC(=O)c1ccsc1` (centres undefined), the INHIBITION is 15.7%.
As for `CC(C)(CNC(=O)c1ccc(Cl)o1)NC(=O)OC(C)(C)C`, the INHIBITION is -60.9%.
`C=C(C)COc1ccc(C(CC(=O)OC)c2oc(C)cc(=O)c2O)cc1` (centres undefined): the INHIBITION amounted to -24.7%.
Next, `CNC(=O)[C@H]1CO[C@H]2CCN(Cc3ccc4ccccc4n3)C[C@H]2C1`: 50%; `CS(=O)(=O)N1C[C@@H]2COC[C@]2(C(=O)NCCc2cccs2)C1`: 24.9%.
With `c1csc(CN2CC[C@H]3O[C@@H](COCC4CC4)CC[C@H]32)c1` the figure was 73%; with `COCc1nc2cc(NCc3scnc3C)ccc2o1`, 70.5%; with `O=C([C@@H]1C[C@@H]2CCN(Cc3ccoc3)C[C@H]2O1)N1CCCC1`, 26.7%.
Next, `Cc1ccccc1CN1C[C@H]2CC[C@@H](C1)N(CC1CCC1)C2=O`: 28.3%.
As to `Cc1ccc2nc(C(=O)N3C[C@@H](C(=O)O)[C@H](c4ccccc4)C3)cn2c1`, the INHIBITION is on record as -46%.
On to `CC(C)CCN1CCCC(Cn2cc(CCO)nn2)C1` (centres undefined), for which the INHIBITION was determined as 6.69%.
With `COC(=O)CCC(=O)N1CCC2(CN(Cc3ccccc3)C2)C1`, the INHIBITION is on record as 5.56%.
Consider `COc1ncccc1C(=O)N1CCC(Nc2ccc(C)nn2)CC1`, for which the INHIBITION was determined as 33.7%.
Regarding `Cc1cnn(CC2CN(c3cnc4ccccc4n3)CCO2)c1` (centres undefined), the INHIBITION is recorded as 16.2%.
Regarding `CS(=O)(=O)c1ccc(NC(=O)CSc2ccc3c(c2)CCC3)cc1`, the INHIBITION is 31.2%.
Turning to `Cc1ccc(F)c(NC(=O)NCCCn2nc3ccccn3c2=O)c1`, the INHIBITION is on record as -0.113%.
With `C1CC(c2noc(C3CC3)n2)CN(Cc2noc(C3CC3)n2)C1` (centres undefined) the figure was 17.8%; with `c1ccc(-c2cc(CNCCCC3CCOC3)c3nnnn3c2)cc1` (centres undefined), 74.9%.
Regarding `Cc1sc2nc(CCN)nc(N3CCC(N4CCCC4)CC3)c2c1C`, the INHIBITION is on record as 39.6%.
Next, `CCN1CCC2(COCc3cnc(-c4cccnc4)nc32)C1` (centres undefined): 28.4%; `O[C@@H]1CC(CNCc2ccc(Cl)cc2)(COc2cccnc2)C[C@@H]1O` (some centres undefined): -26.2%; `Cc1ccc(C(C)N(C)Cc2nc3c(cnn3C)c(=O)[nH]2)cc1` (centres undefined): 52.1%.
For `Cc1ccc2[nH]c(=O)c(CNCCCN3CCOCC3)cc2c1`, the INHIBITION is on record as -37%.
Turning to `COCc1nn(C(C)C)c2c1CCN(Cc1ccc(C)o1)C2`, the INHIBITION is on record as 58.8%.
`CNC(=O)CCc1cc(C2CCNCC2)nc(C)n1`: the INHIBITION was determined as 27.8%.
